Experimental data as given in PubChem BioAssay (Tox21).
Values joined by “and” are separate entries in the source; they are usually repeats but may differ in a detail not shown here. Equal values may be shown once. Results filed as inconclusive are left out. A call without a number means that no potency is given here. The source holds several records for some structures; these can differ, active in one and inactive in another. Active and inactive are the calls of the source. Unless noted, the call rests on the fitted dose curve; in most records, active means well fitted curve in the direction sought with a large enough effect in the repeat runs; inconclusive means weak or mixed curves; inactive means no such curve, though single readings can be large; an effect the other way counts as inactive or inconclusive.

Experiments:
[1] = Caspase-3/7 induction in CHO-K1 cells by small molecules, qHTS cell viability counter screen (AID 1346979); further: nearly all actives have a fitted effect of over 35% in size; further: potency means the concentration at half of the fitted maximal effect
Outline: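 CHO-K1 wt, 1,500 cells/well; 5hr pre-incubation 37C/5% CO2; compound pin transfer (DMSO); 16hr exposure; CellTiter-Fluor added, 1hr, fluorescence read.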

[2] = Caspase-3/7 induction in CHO-K1 cells by small molecules, qHTS assay (AID 1346980); further: nearly all actives have a fitted effect of over 15% in size; further: potency means the concentration at half of the fitted maximal effect
Outline: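 Wild-type cells were seeded at 1,500 per well and settled 5 hr at 37 C, 5% CO2, then exposed to DMSO-dissolved compounds for 17 hr. Caspase-Glo 3/7 reagent was added, and luminescence was read after 30min at room temperature.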

[3] = Caspase-3/7 induction in HepG2 cells by small molecules, qHTS cell viability counter screen (AID 1346981); further: nearly all actives have a fitted effect of over 30% in size; further: potency means the concentration at half of the fitted maximal effect
Outline: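 Multiplexed with the caspase-3/7 assay: HepG2 cells, 16 hr compound treatment, CellTiter-Fluor viability detection by fluorescence.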

[4] = biological target: Nuclear receptor subfamily 1 group I member 2 (Homo sapiens) (UniProt O75469); test: Human pregnane X receptor (PXR) small molecule agonists, qHTS assay (AID 1346982); further: nearly all actives have a fitted effect of over 35% in size; further: potency means the concentration at half of the fitted maximal effect
Chain of Nuclear receptor subfamily 1 group I member 2 (Homo sapiens) (O75469 whole entry, looked up): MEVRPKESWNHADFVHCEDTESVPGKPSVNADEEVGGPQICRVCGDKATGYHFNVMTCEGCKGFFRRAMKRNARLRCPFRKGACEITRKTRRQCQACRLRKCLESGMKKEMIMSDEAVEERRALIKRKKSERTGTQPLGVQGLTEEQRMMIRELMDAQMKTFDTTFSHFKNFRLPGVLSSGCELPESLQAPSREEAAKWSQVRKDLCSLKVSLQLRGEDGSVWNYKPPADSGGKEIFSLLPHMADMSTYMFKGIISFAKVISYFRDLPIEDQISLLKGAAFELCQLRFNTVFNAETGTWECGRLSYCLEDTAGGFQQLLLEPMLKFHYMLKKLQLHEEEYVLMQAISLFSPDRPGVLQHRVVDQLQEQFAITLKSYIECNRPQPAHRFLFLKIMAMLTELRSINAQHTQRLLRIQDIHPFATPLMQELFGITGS
Outline: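 We seeded PXR-Luc HepG2 cells in assay medium containing 5% charcoal-stripped FBS, added compounds 5 hr later, incubated 24 hr, and read luminescence with ONE-Glo reagent.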

[5] = biological target: Nuclear receptor subfamily 1 group I member 2 (Rattus norvegicus) (UniProt Q9R1A7); test: Rat pregnane X receptor (rPXR) activation by small molecules, qHTS assay (AID 1346983); details: rPXR luciferase reporter cells, One-Glo luminescence, 24 h; max activation: stronger effect = higher value; further: nearly all actives have a fitted effect of over 20% in size
Chain of Nuclear receptor subfamily 1 group I member 2 (Rattus norvegicus) (Q9R1A7 whole entry, looked up): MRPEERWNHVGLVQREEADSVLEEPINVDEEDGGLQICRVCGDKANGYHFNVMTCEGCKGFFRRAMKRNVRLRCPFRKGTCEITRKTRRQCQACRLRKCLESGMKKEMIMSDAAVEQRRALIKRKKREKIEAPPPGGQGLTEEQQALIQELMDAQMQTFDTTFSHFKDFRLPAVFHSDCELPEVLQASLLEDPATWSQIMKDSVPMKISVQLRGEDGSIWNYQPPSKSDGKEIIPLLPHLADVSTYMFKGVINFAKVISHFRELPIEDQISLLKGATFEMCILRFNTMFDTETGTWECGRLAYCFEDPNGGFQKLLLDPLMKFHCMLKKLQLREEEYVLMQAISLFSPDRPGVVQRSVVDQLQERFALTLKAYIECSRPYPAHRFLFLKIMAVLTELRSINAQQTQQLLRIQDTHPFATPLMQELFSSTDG
Outline: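 Cell-based rPXR luciferase reporter assay, 2,000 cells per well, rested 5hr at 37 C before compound addition in DMSO, then 24 hr at 37 C. One-Glo reagent was added and luminescence read after 30 min at room temperature.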

[6] = biological target: Nuclear receptor subfamily 1 group I member 2 (Homo sapiens) (UniProt O75469); test: CYP3A4 induction through human pregnane X receptor (PXR) by small molecules, qHTS assay (AID 1346984); further: nearly all actives have a fitted effect of over 40% in size; further: potency means the concentration at half of the fitted maximal effect
Outline: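 qHTS, concentration-response format: HepG2 DPX-2 line, PXR/CYP3A4-luc. Exposure 24 h, 37C. Substrate Luciferin-IPA 3uM final, 3 h. Detection One-Glo, 30 min RT.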

[7] = biological target: Nuclear receptor subfamily 1 group I member 2 (Homo sapiens) (UniProt O75469); test: Human pregnane X receptor (PXR) activation by small molecules, qHTS assay (AID 1346985); further: nearly all actives have a fitted effect of over 40% in size
Outline: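 DPX-2 cells (HepG2 co-transfected with a PXR response element and a CYP3A4-promoter luciferase construct) were seeded at 2,000 per well, rested 5 hr at 37C, then exposed to DMSO-dissolved compounds for 24 hr. Activation was read as luciferase luminescence.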

[8] = biological target: Acetylcholinesterase (Homo sapiens) (UniProt P22303); test: Acetylcholinesterase (AChE) small molecule antagonists: colormetric cell-based qHTS assay (AID 1347395; calls by dose curve; further: nearly all actives have a fitted effect of over 30% in size; further: potency means the concentration at half of the fitted maximal effect)
Chain of Acetylcholinesterase (Homo sapiens) (P22303 whole entry, looked up): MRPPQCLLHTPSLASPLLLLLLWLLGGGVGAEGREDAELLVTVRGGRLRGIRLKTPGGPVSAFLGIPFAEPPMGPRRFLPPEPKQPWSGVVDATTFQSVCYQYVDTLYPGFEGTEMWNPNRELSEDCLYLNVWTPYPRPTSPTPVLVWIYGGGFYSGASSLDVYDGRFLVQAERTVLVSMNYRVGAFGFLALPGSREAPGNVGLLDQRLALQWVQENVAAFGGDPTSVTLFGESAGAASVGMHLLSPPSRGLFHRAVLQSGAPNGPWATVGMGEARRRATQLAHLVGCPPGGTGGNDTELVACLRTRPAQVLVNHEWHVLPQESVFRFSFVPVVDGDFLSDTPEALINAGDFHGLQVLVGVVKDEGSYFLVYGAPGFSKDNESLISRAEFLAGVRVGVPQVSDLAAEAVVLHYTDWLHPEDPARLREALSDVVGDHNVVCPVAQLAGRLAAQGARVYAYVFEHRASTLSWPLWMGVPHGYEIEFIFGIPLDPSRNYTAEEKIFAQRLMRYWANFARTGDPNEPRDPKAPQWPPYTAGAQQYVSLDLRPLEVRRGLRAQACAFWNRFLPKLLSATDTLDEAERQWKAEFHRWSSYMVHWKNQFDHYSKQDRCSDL
Outline: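 SH-SY5Y cells; cpd 30 min 37 C; + DTNB/acetylthiocholine, 90 min 37 C; colorimetric thiocholine read; qHTS.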

[9] = biological target: Acetylcholinesterase (Homo sapiens) (UniProt P22303); test: Acetylcholinesterase (AChE) small molecule antagonists: enzyme-based qHTS assay (AID 1347397; calls by dose curve; further: nearly all actives have a fitted effect of over 55% in size; further: potency means the concentration at half of the fitted maximal effect); details: Potency: AChE enzyme activity inhibition
Outline: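 Human recombinant acetylcholinesterase; substrate acetylthiocholine; thiocholine quantified with DTNB (colorimetric). Compound preincubation 30 min RT; reaction 10 min RT.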

[10] = biological target: Acetylcholinesterase (Homo sapiens) (UniProt P22303); test: Acetylcholinesterase (AChE) small molecule antagonists: fluorescence cell-based qHTS assay (AID 1347398; calls by dose curve; further: nearly all actives have a fitted effect of over 50% in size); details: Potency: AChE activity
Outline: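 Thiocholine generated from acetylthiocholine by SH-SY5Y cell AChE is detected with Thiolite Green (Ex/Em 490/520 nm) after 40 min at room temperature, following 30 min compound pretreatment at 37 C.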

## Clc1ccc(C(c2ccc(Cl)cc2)C(Cl)(Cl)Cl)cc1
[1]
  Potency: 69.1 µM (active) and inactive
[2]
  Potency: inactive
[3]
  Potency: inactive
[4]
  Potency: 17.4 µM (active) and 13.3 µM (active)
[5]
  max activation: 8.77% (inactive)
[6]
  Potency: 22.4 µM (active)
[7]
  Potency: inactive
[8]
  Potency: inactive
[9]
  Potency: inactive
[10]
  Potency: inactive

## FC(F)(F)c1cccc(C2=CCN(CCc3ccc4ccccc4c3)CC2)c1
[1]
  Potency: inactive
[2]
  Potency: inactive
[3]
  Potency: inactive
[4]
  Potency: inactive
[5]
  max activation: -2.77% (inactive)
[6]
  Potency: inactive
[7]
  Potency: inactive

## CC1(c2ccc(Oc3ccccc3)cc2)OC(=O)N(Nc2ccccc2)C1=O (stereo not drawn)
[1]
  Potency: 6.9 µM (active)
[2]
  Potency: inactive
[3]
  Potency: 27.5 µM (active)
[4]
  Potency: 21.8 µM (active)
[8]
  Potency: inactive
[9]
  Potency: inactive
[10]
  Potency: inactive

## CCCCOCN(C(=O)CCl)c1c(CC)cccc1CC
[1]
  Potency: 61.1 µM (active)
[2]
  Potency: inactive
[3]
  Potency: inactive
[4]
  Potency: 2.73 µM (active)
[8]
  Potency: inactive
[9]
  Potency: inactive
[10]
  Potency: inactive

## Cc1ccc(OP(=O)(Oc2ccccc2)Oc2ccccc2)cc1
[1]
  Potency: inactive
[2]
  Potency: inactive
[3]
  Potency: inactive
[4]
  Potency: 13.9 µM (active)
[8]
  Potency: 20.3 µM (active)
[9]
  Potency: 20.3 µM (active)

## Cn1cc(C2=C(c3cn(C4CCN(Cc5ccccn5)CC4)c4ccccc34)C(=O)NC2=O)c2ccccc21
[1]
  Potency: 10.6 µM (active)
[2]
  Potency: inactive
[3]
  Potency: 10.6 µM (active)
[4]
  Potency: inactive
[8]
  Potency: inactive
[9]
  Potency: inactive
[10]
  Potency: inactive

## CCOP(=S)(OCC)SCS(=O)(=O)C(C)(C)C
[1]
  Potency: inactive
[2]
  Potency: inactive
[3]
  Potency: inactive
[4]
  Potency: 9.69 µM (active)
[8]
  Potency: 63.3 µM (active)

## COc1cc(N)c(Cl)cc1C(=O)NC1CN2CCC1CC2 (stereo not drawn)
[1]
  Potency: inactive
[2]
  Potency: inactive
[3]
  Potency: inactive
[4]
  Potency: inactive
[5]
  max activation: -2.4% (inactive)
[6]
  Potency: inactive
[7]
  Potency: inactive

## CC(C)CC(C)Nc1ccc(Nc2ccccc2)cc1 (stereo not drawn)
[1]
  Potency: 60.1 µM (active)
[2]
  Potency: inactive
[3]
  Potency: 67.4 µM (active)
[4]
  Potency: 12 µM (active)
[8]
  Potency: inactive
[9]
  Potency: inactive

## CNC(C)Cc1ccc2c(c1)OCO2 (stereo not drawn)
[1]
  Potency: inactive
[2]
  Potency: inactive
[3]
  Potency: inactive
[4]
  Potency: inactive
[8]
  Potency: inactive
[9]
  Potency: inactive
[10]
  Potency: inactive

## COc1ccc([N+](=O)[O-])cc1O
[1]
  Potency: inactive
[2]
  Potency: inactive
[3]
  Potency: inactive
[4]
  Potency: inactive
[8]
  Potency: inactive
[9]
  Potency: inactive

## [Cd+2].[Cl-].[Cl-]
[1]
  Potency: 1.23 µM (active) and 611 nM (active)
[2]
  Potency: inactive
[3]
  Potency: 54.9 µM (active) and 30.6 µM (active)

## CN(C)[C@@H]1C(=O)C(C(N)=O)=C(O)[C@@]2(O)C(=O)C3=C(O)c4c(O)ccc(Cl)c4[C@@](C)(O)[C@H]3C[C@@H]12
[1]
  Potency: 27.9 µM (active)
[2]
  Potency: inactive

## CC(C)C1CCC(Cc2ccc(Cl)cc2)C1(O)Cn1cncn1 (stereo not drawn)
[1]
  Potency: 30.3 µM (active)
[2]
  Potency: inactive
[3]
  Potency: 60.5 µM (active)
[4]
  Potency: 21.5 µM (active)
[8]
  Potency: inactive
[9]
  Potency: inactive
[10]
  Potency: inactive

## CC(=O)[O-].CC(=O)[O-].O.O.[Cd+2]
[1]
  Potency: 1.7 µM (active)
[2]
  Potency: inactive
[3]
  Potency: 67.6 µM (active)

## Cc1ccc(CCl)cc1
[1]
  Potency: inactive
[2]
  Potency: inactive
[3]
  Potency: inactive
[4]
  Potency: inactive
[8]
  Potency: inactive
[9]
  Potency: inactive
[10]
  Potency: inactive

## CCCSP(=O)(OCC)SCCC
[1]
  Potency: inactive
[2]
  Potency: inactive

## O=c1[nH]c2ccccc2n1C1CCN(CCCC(c2ccc(F)cc2)c2ccc(F)cc2)CC1
[1]
  Potency: 30.6 µM (active) and 26.6 µM (active)
[2]
  Potency: 30.6 µM (active)
[3]
  Potency: 54.5 µM (active)
[4]
  Potency: inactive
[8]
  Potency: inactive
[9]
  Potency: inactive
[10]
  Potency: inactive

## CCc1ccccc1C
[1]
  Potency: inactive
[2]
  Potency: inactive
[3]
  Potency: inactive
[4]
  Potency: inactive
[8]
  Potency: inactive
[9]
  Potency: inactive
[10]
  Potency: inactive

## C[C@]12Cc3nonc3C[C@@H]1CC[C@@H]1[C@@H]2CC[C@@]2(C)[C@H]1CC[C@]2(C)O
[1]
  Potency: 11.9 µM (active)
[2]
  Potency: inactive
[3]
  Potency: inactive
[4]
  Potency: 29.8 µM (active)
[6]
  Potency: inactive
[7]
  Potency: inactive
[8]
  Potency: inactive
[9]
  Potency: inactive
[10]
  Potency: inactive

## CCSC(C)CC1CC(=O)C(/C(CC)=N/OC/C=C/Cl)=C(O)C1 (stereo not drawn)
[1]
  Potency: inactive
[2]
  Potency: inactive
[3]
  Potency: inactive
[4]
  Potency: inactive
[8]
  Potency: 30.9 µM (active)
[9]
  Potency: inactive

## CCCCCCCCCCCCCCCC[N+](C)(C)C
[1]
  Potency: 26.3 µM (active) and 48.6 µM (active) and 29.8 µM (active)
[2]
  Potency: inactive
[3]
  Potency: 68.6 µM (active)
[4]
  Potency: inactive
[5]
  max activation: -8.83% (inactive)
[6]
  Potency: inactive
[7]
  Potency: inactive

## CC[C@H](C)[C@H]1O[C@]2(C=C[C@@H]1C)C[C@@H]1C[C@@H](C/C=C(\C)[C@@H](O[C@H]3C[C@H](OC)[C@@H](O[C@H]4C[C@H](OC)[C@@H](O)[C@H](C)O4)[C@H](C)O3)[C@@H](C)/C=C/C=C3\CO[C@@H]4[C@H](O)C(C)=C[C@@H](C(=O)O1)[C@]34O)O2
[1]
  Potency: 14.4 µM (active)
[2]
  Potency: inactive
[3]
  Potency: 25.6 µM (active)
[4]
  Potency: inactive
[5]
  max activation: -15.3% (inactive)
[6]
  Potency: inactive
[7]
  Potency: inactive
[8]
  Potency: inactive
[9]
  Potency: inactive
[10]
  Potency: inactive

## C[C@@H]1O[C@@H](O[C@H]2C[C@@H](O)[C@]3(CO)[C@H]4[C@H](O)C[C@]5(C)[C@@H](C6=CC(=O)OC6)CC[C@]5(O)[C@@H]4CC[C@]3(O)C2)[C@H](O)[C@H](O)[C@H]1O
[1]
  Potency: inactive
[2]
  Potency: inactive
[3]
  Potency: inactive
[4]
  Potency: inactive
[5]
  max activation: 0.399% (inactive) and -3.08% (inactive)
[7]
  Potency: inactive
[8]
  Potency: inactive
[9]
  Potency: inactive
[10]
  Potency: inactive

## CC(C)(C)OO
[1]
  Potency: inactive
[2]
  Potency: inactive
[3]
  Potency: inactive
[4]
  Potency: inactive
[8]
  Potency: inactive
[9]
  Potency: inactive
[10]
  Potency: inactive

## CC(c1ccc(O)cc1)c1ccc(O)cc1
[1]
  Potency: inactive
[2]
  Potency: inactive
[3]
  Potency: inactive
[4]
  Potency: 45.5 µM (active) and 61.1 µM (active)
[8]
  Potency: inactive
[9]
  Potency: inactive
[10]
  Potency: inactive

## O=[N+]([O-])O.O=[N+]([O-])O.[Cd]
[1]
  Potency: 1.72 µM (active)
[2]
  Potency: inactive

## CN(C)C(=S)S
[1]
  Potency: 8.81 µM (active) and 857 nM (active) and 12.2 µM (active)
[2]
  Potency: inactive
[3]
  Potency: inactive
